We go through seven compounds from PubChem BioAssay (Tox21).

Several values for one entry are separate records, joined by “and”; a condition that tells them apart may be missing. Equal entries are not always repeated. Records with an inconclusive call do not appear. Some structures have more than one record in an assay (separate samples or runs), and their calls can disagree. Activity calls are given as the source filed them. Unless noted, calls follow the shape of the dose curve; as a rule, active = well fitted curve in the direction sought with a large enough effect in the repeat runs; inconclusive = weak or mixed curves; inactive = no such curve, though single readings can be large; an effect the other way counts as inactive or inconclusive.

Assay [1] in a line: qHTS assay to identify small molecule antagonists of the estrogen related receptor (ERR) signaling pathway from Tox21 library - cell viability counter screen (AID 1224834). Also: nearly all actives have a fitted effect of over 30% in size. In a few lines: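 Seeded ERR cells were rested 6 h at 37 C/5% CO2 before compounds, positive and negative controls or DMSO were added. Incubation continued for 17.5 h, and viability was then quantified by CellTiter-Fluor fluorescence.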
In general terms: Quantitative high-throughput screening tests each substance at several concentrations.

Assay [2] deals with Luciferin 4-monooxygenase (Photinus pyralis) (UniProt P08659). The assay can be described thus: qHTS assay to identify small molecule inhibitors of firefly luciferase (AID 1224835). Also: nearly all actives have a fitted effect of over 25% in size. Put shortly:
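Quantitative HTS format; KM concentrations of both substrates. Purified P. pyralis FLuc activity quantified from luminescence images.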

Assay [3] in a line: qHTS assay to identify small molecule agonists of the constitutive androstane receptor (CAR) signaling pathway - cell viability counter screen (AID 1224836). Also: nearly all actives have a fitted effect of over 45% in size. Put shortly: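 HepG2 cells stably carrying hCAR and a CYP2B6-2.2kb reporter were plated 4 h, then given compounds at 15 concentrations plus PK11195 (final 0.75 uM). After 23 h at 37 C, viability was read by CellTiter-Fluor fluorescence.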

The nature of assay [4]: qHTS assay to identify small molecule antagonists of the constitutive androstane receptor (CAR) signaling pathway - cell viability counter screen (AID 1224837). Also: nearly all actives have a fitted effect of over 45% in size. In a few lines:
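To flag cytotoxic false antagonists, HepG2 hCAR/CYP2B6-2.2kb cells were treated 23 hr with 15-concentration compound series and 50 nM CITCO at 37 C/5% CO2; CellTiter-Fluor fluorescence was the measured end point.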

Assay [5] concerns the target Nuclear receptor subfamily 1 group I member 3 (Homo sapiens) (UniProt Q14994). Nature of the assay: qHTS assay to identify small molecule antagonists of the constitutive androstane receptor (CAR) signaling pathway (AID 1224838). Also: nearly all actives have a fitted effect of over 40% in size. In a few lines:
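Human hepatoma HepG2 cells expressing hCAR and a CYP2B6 promoter (2.2 kb) luciferase construct; compound titration (15 points) with 50 nM CITCO final, 24 h at 37 C/5% CO2; luminescence via ONE-Glo after 30 min at room temperature.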

Assay [6] has the same target. The assay can be described thus: qHTS assay to identify small molecule agonists of the constitutive androstane receptor (CAR) signaling pathway (AID 1224839). Also: nearly all actives have a fitted effect of over 15% in size. In a few lines: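 HepG2 cells stably expressing hCAR and a CYP2B6-2.2kb luciferase reporter were treated with compounds at 15 concentrations plus 0.75 uM PK11195 (final) for 24 h at 37 C; luminescence was read after ONE-Glo addition.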

Assay [7] can be described thus: qHTS assay to identify small molecule antagonists of the estrogen related receptor signaling pathway with the pleiotropic PPARgamma coactivator (PGC) from Tox21 10K library - cell viability counter screen (AID 1224840; active = well fitted cell-killing curve with a large enough effect in the repeat runs, not every such curve was filed as active; also: nearly all actives have a fitted effect of over 40% in size). Put shortly:
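Seeded PGC/ERR cells (2,000/well, 6 h, 37 C/5% CO2) get compound by pin tool; 17.5 h incubation at 37 C; CellTiter-Fluor added, 30 min, fluorescence measured.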

Assay [8] in a line: qHTS assay to identify small molecule antagonists of the estrogen related receptor signaling pathway with the pleiotropic PPARgamma coactivator (PGC) from Tox21 10K library (AID 1224841; call rule not given here; also: actives are mostly falling curves and most rising ones were filed inactive; nearly all actives have a fitted effect of over 50% in size; also: potency is read from the fitted curve at half-maximal effect). In a few lines: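 Test chemicals dissolved in DMSO were applied to pre-incubated (6 h) PGC/ERR cells at 2,000 cells/well for an 18 h, 37 C treatment; reporter luminescence was then read using One-Glo.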

Assay [9] is described as follows: qHTS assay to identify small molecule agonists of the estrogen related receptor signaling pathway with the pleiotropic PPARgamma coactivator (PGC) from Tox21 10K library (AID 1224842). Also: nearly all actives have a fitted effect of over 15% in size. Put shortly: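 PGC/ERR reporter cells (NTP line) were seeded 2,000 per well, rested 6 h at 37 C/5% CO2, then pin-dosed with compounds in DMSO for 18 h at 37 C; luciferase read by One-Glo luminescence after 30 min at room temperature.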

In assay [10] the target is Thyrotropin receptor (Homo sapiens) (UniProt P16473). Nature of the assay: qHTS assay to identify small molecule agonists of the thyroid stimulating hormone receptor (TSHR) signaling pathway (AID 1224843; calls by dose curve; also: nearly all actives have a fitted effect of over 45% in size). In a few lines:
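Using 15 concentrations per compound in triplicate, cAMP production was monitored in TSHR-HEK293 cells after 30 min compound incubation at RT; HTRF reagents followed, with fluorescence intensity recorded after 1 h.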

Assay [11] is described as follows: qHTS assay to identify small molecule agonists of the hypoxia (HIF-1) signaling pathway - cell viability counter screen (AID 1224844; calls by dose curve; also: nearly all actives have a fitted effect of over 50% in size; also: potency is read from the fitted curve at half-maximal effect). In a few lines:
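HRE-bla ME-180; 0.5% dFBS; cpd 17 h, 37C, 5% CO2; CellTiter-Glo lum., 30 min RT, post-FRET read, same wells.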

A short description of assay [12]: qHTS assay to identify small molecule agonists of H2AX (AID 1224845; active = well fitted activation curve with a large enough effect in the signal ratio in the repeat runs, not every such curve was filed as active; the % refers to the signal ratio). In a few lines: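 Wild-type CHO-K1 cells plated overnight, then exposed 3 hr at 37C to compounds at 15 concentrations (0.76% DMSO). Lysed, then HTRF anti-pH2AX(S139)-cryptate/anti-H2AX-d2 detection after 24 hr at room temperature; emissions 665 and 620 nm.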
A short description of assay [13]: qHTS assay to identify small molecule agonists of the hypoxia (HIF-1) signaling pathway (AID 1224846; active = well fitted activation curve with a large enough effect in the signal ratio in the repeat runs, not every such curve was filed as active; the % refers to the signal ratio). Put shortly: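 Reporter induction in HRE-bla ME-180 cells is taken as agonism: cells sit 5 hrs after plating, receive compounds or DMSO only, incubate 17 hrs at 37C under 5% CO2, and are loaded with CCF4-AM for beta-lactamase FRET measurement.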
A short description of assay [14]: qHTS assay to identify small molecule agonists of H2AX - cell viability counter screen (AID 1224847; calls by dose curve; also: top concentration of the series differs between compounds; nearly all actives have a fitted effect of over 30% in size). In a few lines:
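Wild-type CHO-K1 cells (10% FBS medium) were plated overnight at 37C, exposed to compounds at 15 concentrations for 3 hr at 37C (0.76% DMSO final), and viability was read as CellTiter-Glo luminescence after 30 min at room temperature.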

A short description of assay [15]: qHTS assay to identify small molecule antagonists of the estrogen related receptor (ERR) signaling pathway from Tox21 library (AID 1224848). Also: nearly all actives have a fitted effect of over 50% in size. Also: potency is read from the fitted curve at half-maximal effect. In a few lines:
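Tox21 10K compounds in DMSO tested for ERR pathway antagonism in NTP's ERR cell line; 18 h, 37 C exposure; ONE-Glo luminescence.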

Assay [16] in a line: qHTS RealTime-Glo MT Cell Viability Assay in HepG2 cells - 24 hour (AID 1224867). Also: nearly all actives have a fitted effect of over 50% in size. Put shortly:
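Cell number in HepG2 cultures estimated from NanoLuc luminescence generated by metabolic reduction of a prosubstrate by living cells. The homogeneous, nonlytic format allowed repeated reads at 0, 8, 16, 24, 32 and 40 h of compound exposure.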

Assay [17] can be described thus: qHTS RealTime-Glo MT Cell Viability Assay in HEK293 cells - 32 hour (AID 1224868). Also: nearly all actives have a fitted effect of over 50% in size. Also: potency is read from the fitted curve at half-maximal effect. In a few lines: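 Homogeneous bioluminescent viability format in HEK293 cells (600 cells/well). Following 5 h at 37 C/5% CO2, 23 nL compound was pintooled; the signal was measured repeatedly during 40 h incubation.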
Assay [18] is described as follows: A CellTox Green Cytotoxicity Assay to monitor cytotoxicity in HEK293 cells - 0 hour (AID 1224869). Also: nearly all actives have a fitted effect of over 50% in size. In a few lines: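 Tox21 screen in HEK293: membrane-impermeant cyanine dye fluoresces on binding dead-cell DNA; compound pinned 5 h post-seeding, plates held at 37 C, signal read repeatedly through 40 h.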
The nature of assay [19]: qHTS assay to identify small molecule agonists of the estrogen related receptor signaling pathway with the pleiotropic PPARgamma coactivator (PGC) (AID 1224823). Put shortly:
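In this quantitative high-throughput screen, an 18 h, 37 C treatment of PGC/ERR cells with compounds in DMSO preceded a One-Glo luminescence read taken after 30 min at room temperature.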

Assay [20] in a line: qHTS assay to identify small molecule agonists of the estrogen related receptor (ERR) signaling pathway from Tox21 library (AID 1224849; calls by dose curve; also: nearly all actives have a fitted effect of over 15% in size). To be noted: ERR reporter cell line, ONE-Glo luciferase, 18 h. Put shortly: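 Tox21 compounds tested for ERR agonism in an NTP reporter cell line: 18 h treatment at 37 C, then ONE-Glo luminescence.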
% is scaled to controls: 0 for no effect and ±100 for the full control effect.

Chain of Luciferin 4-monooxygenase (Photinus pyralis) (P08659 whole entry, looked up): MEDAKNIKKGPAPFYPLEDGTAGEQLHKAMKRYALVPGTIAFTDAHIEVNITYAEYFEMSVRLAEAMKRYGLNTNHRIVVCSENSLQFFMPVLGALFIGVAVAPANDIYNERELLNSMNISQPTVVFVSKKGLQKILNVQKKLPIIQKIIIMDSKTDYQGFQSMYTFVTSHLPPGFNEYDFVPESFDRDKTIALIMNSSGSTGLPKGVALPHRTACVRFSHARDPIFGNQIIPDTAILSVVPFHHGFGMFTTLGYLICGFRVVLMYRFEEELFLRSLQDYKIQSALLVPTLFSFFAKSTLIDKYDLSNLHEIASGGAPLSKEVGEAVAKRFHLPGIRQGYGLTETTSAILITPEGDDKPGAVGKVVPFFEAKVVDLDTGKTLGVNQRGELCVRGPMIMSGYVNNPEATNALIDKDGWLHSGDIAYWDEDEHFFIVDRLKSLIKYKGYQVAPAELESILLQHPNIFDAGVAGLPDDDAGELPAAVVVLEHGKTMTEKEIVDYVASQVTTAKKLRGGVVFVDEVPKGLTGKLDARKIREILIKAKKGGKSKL
Chain of Thyrotropin receptor (Homo sapiens) (P16473 whole entry, looked up): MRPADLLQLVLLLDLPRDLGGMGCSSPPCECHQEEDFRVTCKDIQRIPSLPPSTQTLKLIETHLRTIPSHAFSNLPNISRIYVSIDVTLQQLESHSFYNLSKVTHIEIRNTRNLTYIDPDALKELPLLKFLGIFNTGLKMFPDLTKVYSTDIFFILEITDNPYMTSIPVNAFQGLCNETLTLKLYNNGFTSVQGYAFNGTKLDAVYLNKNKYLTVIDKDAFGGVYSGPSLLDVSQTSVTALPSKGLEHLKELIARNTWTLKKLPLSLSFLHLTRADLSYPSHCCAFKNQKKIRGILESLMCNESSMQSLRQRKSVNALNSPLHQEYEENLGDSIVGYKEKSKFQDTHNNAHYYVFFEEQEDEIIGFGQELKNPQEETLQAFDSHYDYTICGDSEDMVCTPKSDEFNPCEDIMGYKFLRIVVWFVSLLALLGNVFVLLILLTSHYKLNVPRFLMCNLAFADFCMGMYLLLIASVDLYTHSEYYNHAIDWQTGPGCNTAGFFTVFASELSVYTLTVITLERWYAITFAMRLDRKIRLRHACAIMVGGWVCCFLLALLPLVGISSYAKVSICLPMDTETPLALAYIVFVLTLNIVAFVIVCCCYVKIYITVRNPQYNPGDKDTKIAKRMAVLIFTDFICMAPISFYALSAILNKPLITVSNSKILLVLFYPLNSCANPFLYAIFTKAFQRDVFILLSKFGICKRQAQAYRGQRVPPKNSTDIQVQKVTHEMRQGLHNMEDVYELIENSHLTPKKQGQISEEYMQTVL
Chain of Nuclear receptor subfamily 1 group I member 3 (Homo sapiens) (Q14994 whole entry, looked up): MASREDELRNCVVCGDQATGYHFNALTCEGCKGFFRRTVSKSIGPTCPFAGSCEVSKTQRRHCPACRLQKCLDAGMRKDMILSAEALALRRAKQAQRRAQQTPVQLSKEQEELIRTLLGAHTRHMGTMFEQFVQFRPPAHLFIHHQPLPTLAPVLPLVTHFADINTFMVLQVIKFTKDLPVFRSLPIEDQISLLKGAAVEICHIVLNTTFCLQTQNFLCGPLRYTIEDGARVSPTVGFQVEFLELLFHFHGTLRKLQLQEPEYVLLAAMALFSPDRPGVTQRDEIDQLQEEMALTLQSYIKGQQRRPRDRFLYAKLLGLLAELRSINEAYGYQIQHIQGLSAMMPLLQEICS

Consider `CCCCCCOC(C)=O`, for which the Potency result in [1], in assay [2], in assay [3], in assay [4], in assay [5] and in assay [6] was “inactive” each time. In addition, the Potency entry in assay [7], in assay [8], in assay [9], in assay [10], in assay [12] and in [14] was “inactive” throughout. The Potency entry in assay [15], in assay [16], in assay [17] and in [18] was “inactive” in each case. Also, the Potency entry in [11] was “inactive and 27.5 µM (active)”. In assay [13], the call was inactive.
As for `CC#C[C@]1(O)CC[C@H]2[C@@H]3CCC4=CC(=O)CCC4=C3[C@@H](c3ccc(N(C)C)cc3)C[C@@]21C`, the Potency entry in assay [19], in assay [2], in [5], in [6], in [7] and in [9] was “inactive” throughout. The Potency entry in assay [10], in assay [11], in assay [14] and in [16] was “inactive” each time. In addition, the Potency is 21.7 µM (active) and 29.8 µM (active) in [8]; 26.6 µM (active) in assay [15]; 49 µM (active) in assay [17]. The compound was called inactive in assay [13]. Besides, the activity change, positive = activation was -53.3% (inactive) in assay [20] (at 42.5 µM (top of the series)) and -62.2% (inactive) in assay [20] (at 92.4 µM (top of the series)).
On to `ClC1=C(Cl)C(Cl)(Cl)C(Cl)=C1Cl`, for which the Potency result in [1], in [2], in assay [3], in assay [4], in [5] and in [6] was “inactive” throughout. Also, the Potency entry in assay [7], in assay [8], in [9], in assay [10], in assay [12] and in assay [14] was “inactive” each time. The Potency entry in assay [15], in assay [16] and in [18] was “inactive” throughout. Moreover, the Potency was 11 µM (active) and 6.17 µM (active) in assay [11]; 39.1 µM (active) in assay [17].
Take `CC1Cc2ccccc2N1NC(=O)c1ccc(Cl)c(S(N)(=O)=O)c1` (stereo not given): the Potency entry in assay [1], in assay [2], in assay [3], in assay [4], in assay [5] and in assay [6] was “inactive” each time. In addition, the Potency result in assay [7], in assay [8], in assay [9], in [10], in assay [11] and in assay [12] was “inactive” throughout. In addition, the Potency entry in [14], in assay [15], in [16] and in [17] was “inactive” in each case. The activity change, positive = activation in [20] (at 42.5 µM (top of the series)) was -17.1% (inactive); in assay [20] (at 92.4 µM (top of the series)), -13.4% (inactive).
As for `NCc1cccc(CN)c1`, the Potency result in assay [1], in assay [2], in assay [3], in assay [4], in assay [5] and in assay [6] was “inactive” in each case. For the same compound, the Potency entry in [7], in [10], in assay [11], in assay [12], in assay [14] and in assay [16] was “inactive” throughout. Moreover, in assay [17], the Potency result is “inactive”. Moreover, the compound was called inactive in assay [13].
Regarding `O=S(=O)(O)CCS`, the Potency entry in assay [1], in [2], in assay [3], in assay [4], in assay [5] and in assay [6] was “inactive” each time. Also, the Potency result in assay [7], in assay [8], in assay [9], in [10], in assay [11] and in [12] was “inactive” in each case. In addition, the Potency entry in [14], in assay [15], in assay [16], in [17] and in [18] was “inactive” throughout. The compound was called inactive in assay [13].
As to `CCc1ccccc1O`, the Potency entry in assay [1], in assay [2], in assay [3], in [4], in [5] and in assay [6] was “inactive” in each case. The Potency result in assay [7], in [10], in assay [11], in assay [12], in assay [14] and in assay [16] was “inactive” throughout. Further, the Potency entry in [17] is “inactive”. In assay [13], the compound was called inactive.
